hgDAF12 agonist: H. glycines DAF-12 receptor agonists, primary screen, cell-based, luminescence, HEK293, GAL4 fusion, UAS-luciferase; Nuclear hormone receptor DAF-12 (Heterodera glycines), GAL4 fusion; HEK293 GAL4-hgDAF12 UAS-luciferase reporter, agonist luminescence; normalized to butyrate control; activation, % at 6.8 µM; 370,000 tested, 1.8% active; AID 687014, 2013;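 active = activation above a cutoff set at the mean of all screened compounds plus 3 SD, cut at about 10% in these data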
DAX1 inh-1: DAX1 (NR0B1) inhibitors on StAR promoter, primary screen, cell-based, luminescence, SF-1 (NR5A1), full-length DAX-1 | 370,000 tested, 1.1% active | inhibition, % at 6.8 µM | HEK293T StAR-luciferase reporter, SF-1/DAX-1 repression relief;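 active = inhibition above the mean over all tested compounds plus 3 SD, cut at about 3.6% in these data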;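 also: higher inhibition means more luminescence from relief of DAX-1 repression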
hcDAF12 agonist: H. contortus DAF-12 nuclear receptor activators, primary screen, cell-based, luminescence, HEK293, lit1-tk-luc reporter; activation, % at 6.8 µM; 370,000 tested, 1.4% active; HEK293 hcDAF-12 lit1-tk-luc reporter; 0% DMSO, 100% Δ7-dafachronic acid;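 active = activation above the mean of all tested compounds plus 3 SD, cut at about 5.5% in these data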
ssDAF12 agonist: S. stercoralis DAF-12 nuclear receptor activators, primary screen, cell-based, luminescence, HEK293, GRIP1 co-expression, lit1-tk-luc; Nuclear hormone receptor DAF-12 (Strongyloides stercoralis); HEK293 ssDAF-12/GRIP1 lit1-tk-luc reporter; % of 3 µM dafachronic acid response; activation, % at 6.8 µM; 370,000 tested, 1% active; AID 652126, 2013;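 active = activation above the mean over all tested compounds plus 3 SD, cut at about 0.9% in these data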
DAX1 inh-2: DAX1 (NR0B1) inhibitors, primary screen, cell-based, HEK293, Gal4-DAX1, luciferase luminescence | Nuclear receptor subfamily 0 group B member 1 (Homo sapiens), P51843 | HEK293 Gal4-DAX1 luciferase reporter | inhibition, % at 6.75 µM | 340,000 tested, 0.99% active | AID 504766, 2011;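 active = inhibition above the mean over all tested compounds plus 3 SD, cut at about 4.2% in these data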;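 also: inhibition shows as a rise in luminescence from relieved DAX1 repression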
Target sequence (P51843 207-470 limits assumed): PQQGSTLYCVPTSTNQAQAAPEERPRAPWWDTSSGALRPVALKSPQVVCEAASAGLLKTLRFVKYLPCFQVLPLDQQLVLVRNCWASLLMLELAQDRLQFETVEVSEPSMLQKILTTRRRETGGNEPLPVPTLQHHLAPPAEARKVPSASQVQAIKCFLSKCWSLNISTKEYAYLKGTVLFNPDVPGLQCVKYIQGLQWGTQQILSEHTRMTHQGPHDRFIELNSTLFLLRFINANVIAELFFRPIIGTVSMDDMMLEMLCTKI
LXR ag: LXR agonists, Gal4 luciferase reporter, confirmation, counter-screen for hcDAF-12 agonist project, cell-based, luminescence, HEK293, H. contortus campaign; shares compounds with hcDAF12 agonist; 3,400 tested, under 10 active; HEK293 Gal4-LXR tk-luc reporter, 24 h; normalized: DMSO 0%, positive control 100%; activation, % at 6.8 µM;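 active = mean percent activation of the reporter above a cutoff set as the average over tested compounds plus their standard deviation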
hcDAF12 ag: H. contortus DAF-12 receptor agonists, confirmation, cell-based, luminescence, HEK293, lit1-tk-luc, triplicate | AID 743032, 2013 | HEK293 hcDAF-12 lit1-tk-luc reporter; % of Δ7-dafachronic acid response | activation, % at 6.8 µM | 3,400 tested, 61% active | shares compounds with hcDAF12 agonist;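 active = mean activation across triplicate tests above the threshold derived from the earlier primary screen, cut at about 5.5% in these data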
Large screens that a line does not name were inactive (follow-up assays come after a bar, where shown). An excerpt weighted towards active compounds, which were near 4.1% of everything screened.

COc1ccccc1CNC(=O)C[C@H]1CC[C@H]2[C@H](COc3ccc(NS(=O)(=O)c4ccc(C)cc4)cc3C(=O)N2C)O1	none (no result: DAX1 inh-2)
COCCn1c(SCC(=O)N2CCCCCC2)nc2c([nH]c3ccccc32)c1=O	hcDAF12 agonist 7.2 | LXR ag inactive | hcDAF12 ag inactive
Cc1ccc(NC(=O)c2cc3ccccc3cc2O)cc1	hcDAF12 agonist 10, DAX1 inh-2 4.5 | LXR ag inactive | hcDAF12 ag 9.2
Cc1ccccc1-c1cc2c(nn1)-c1ccccc1C2=O	hcDAF12 agonist 7.2, ssDAF12 agonist 1.5 | LXR ag inactive | hcDAF12 ag 6.2
O=C(CN(CCc1ccccc1)S(=O)(=O)c1ccccc1)N1CCOCC1	none (no result: DAX1 inh-2)
COC(=O)[C@]12C[C@H](CC(=O)NCc3ccccc3)C(=O)N(CCc3ccc(OC)c(OC)c3)C1=C[C@H](C(C)C)O[C@@H]2C1CC1	none (no result: DAX1 inh-2)
CCN(C[C@H]1N[C@@](Cc2ccccc2)(C(=O)OC)[C@H]2C(=O)N(C)C(=O)[C@@H]12)C(=O)c1ccc(F)cc1	none
COc1ccc(NC(=O)COC(=O)/C=C/c2ccccc2[N+](=O)[O-])cc1	none
O=C(O)CC/C(=C\c1ccccc1[N+](=O)[O-])c1nc2ccccc2s1	none
C=CCN(CC#Cc1ccccc1)CC1CC1	none (no result: DAX1 inh-2)
CCOC(=O)c1cc(NC(=O)c2ccc(Cl)cc2)c(=O)n2c1oc1ccc(Cl)cc12	hcDAF12 agonist 9.3 | LXR ag inactive | hcDAF12 ag inactive
CCCCCCCCN1C(=O)[C@@H](CC(=O)N2CCN(C(=O)OCC)CC2)C[C@@]2(C(=O)OC)C1=C[C@H](C(C)C)O[C@@H]2C1CC1	none (no result: DAX1 inh-2)
Oc1ccc(-c2nc3ccccc3s2)cc1	hgDAF12 agonist 24, DAX1 inh-1 4.2, hcDAF12 agonist 7.6, ssDAF12 agonist 1.3 | LXR ag inactive | hcDAF12 ag 8.1
CC(C)[C@H]1Cn2nncc2Cn2c3ccccc3c(=O)n21	none (no result: DAX1 inh-2)
O=S(=O)(c1ccccc1)N1CCN(CC2CC3C=CC2C3)CC1 (centres undefined)	none
CCCCOc1ccc(C(=O)Nc2ccc(SC(F)F)cc2)cc1OC	none
Cc1cc(C2=NNC(=NC3CC3)SC2)c(C)n1Cc1ccco1	none
CCCC(=O)NC(=S)Nc1sc2c(c1C(N)=O)CCC2	none
O=C(Cc1nnc(NC(=O)c2ccccc2)s1)N/N=C/c1ccco1	hcDAF12 agonist 7.5, ssDAF12 agonist 1.3 | LXR ag inactive | hcDAF12 ag inactive
Cc1cc(=O)n(CC(=O)O)c2ccccc12	none
c1ccc(COc2ccc(OCCCN3CCCC3)cc2)cc1	DAX1 inh-1 4.4, hcDAF12 agonist 7.3 | LXR ag inactive | hcDAF12 ag 9.4
Cc1ccc2c(c1)CCCN2C(=O)c1cccs1	hcDAF12 agonist 7.4 | LXR ag inactive | hcDAF12 ag inactive
CCCC#Cc1ccc2c(c1)COc1c3ccccc3nn1-2	hgDAF12 agonist 17, DAX1 inh-1 4.1, hcDAF12 agonist 11, ssDAF12 agonist 2.6, DAX1 inh-2 5.5 | LXR ag inactive | hcDAF12 ag 12
C[C@H]1[C@H](N(Cc2ccccc2)Cc2ccccc2)CC[C@@]23CCCN2C(=O)CCC[C@@H]13	none (no result: DAX1 inh-1, DAX1 inh-2)
O=C(O)CC/C(=C\c1cc([N+](=O)[O-])ccc1Cl)c1nc2ccccc2s1	hcDAF12 agonist 8.8 | LXR ag inactive | hcDAF12 ag 7.9
Cc1ccc2c(c1)C(CS(=O)(=O)NCc1ccc(F)cc1)NC2 (centres undefined)	none (no result: DAX1 inh-2)
Cc1ccc2[nH]c(=O)c(CN(Cc3ccccc3)Cc3nnnn3C3CCCC3)cc2c1	hcDAF12 agonist 14, ssDAF12 agonist 2.5 | LXR ag inactive | hcDAF12 ag inactive
CSc1cccc(NC(=O)c2cccc3cccnc23)c1	hgDAF12 agonist 11, hcDAF12 agonist 12, ssDAF12 agonist 2.3 | LXR ag inactive | hcDAF12 ag 8.5
O=C(Nc1ccc2c(c1)OCO2)c1noc2c1CCCCC2	hgDAF12 agonist 12, DAX1 inh-1 4.4, hcDAF12 agonist 9.0 | LXR ag inactive | hcDAF12 ag 6.1
Cc1ccc(C)c(NC(=S)NNC(=O)c2csc3c2CCCC3)c1	none
CCCC(=O)Nc1cccc(-c2nc3cc(C)c(C)cc3o2)c1	DAX1 inh-1 4.3, hcDAF12 agonist 7.2 | LXR ag inactive | hcDAF12 ag inactive
COCCNC(=S)N(C)[C@H]1C[C@H]2c3[nH]c4c(-c5cccc(C)c5)cccc4c3CCN2C[C@H]1[C@H](C)O	none (no result: DAX1 inh-2)
Cc1cccc(NCc2nc3ccccc3n2C)c1	hcDAF12 agonist 7.5 | LXR ag inactive | hcDAF12 ag 6.9
CN1CCCCC(NC(=O)c2ccccc2)C1=O (centres undefined)	none (no result: DAX1 inh-2)
C[C@@H]1CN([C@@H](C)CO)C(=O)CCCn2cc(nn2)CO[C@H]1CN(C)C(=O)Nc1ccc(C(C)(C)C)cc1	none (no result: DAX1 inh-2)
Cn1c(=O)c(-c2cc(Br)ccc2N)nc2ccccc21	hcDAF12 agonist 11, ssDAF12 agonist 1.2 | LXR ag inactive | hcDAF12 ag 13
CCOc1ccc(-c2nc(CCl)cs2)cc1	hgDAF12 agonist 13, hcDAF12 agonist 9.1 | LXR ag inactive | hcDAF12 ag inactive
c1ccc2c(Cn3ccnc3)c[nH]c2c1	hcDAF12 agonist 8.0 | LXR ag inactive | hcDAF12 ag inactive
COc1cccc(Nc2nnc(SCc3nc4ccccc4s3)s2)c1	hcDAF12 agonist 7.0 | LXR ag inactive | hcDAF12 ag 10
CCOC(=O)[C@@]12CCCC3=C1N(CCC3)C(=O)[C@H]2CC(=O)NCCCN1CCCC1=O	none (no result: DAX1 inh-2)
COc1ccc(-c2nnc(SCC(=O)Nc3ccc(S(=O)(=O)Nc4nccs4)cc3)n2-c2ccc(OC)cc2)cc1	none (no result: DAX1 inh-2)
COc1ccccc1C(=O)Nc1ccc2c(c1)OCO2	hcDAF12 agonist 8.0, ssDAF12 agonist 1.6 | LXR ag inactive | hcDAF12 ag 10
Cc1cccc(Nc2nnc(SCC(=O)NCC3CCCO3)s2)c1C (centres undefined)	none

Assay outcomes deposited in PubChem by The Scripps Research Institute Molecular Screening Center.
